Bioassay records from PubChem.
Many of the other results were omitted from the sample, so hits are more common in it than they were.
HDAC3 inhib – human HDAC3 inhibition | AID 2718 | 320,000 tested, 0.15% active | recombinant HDAC3, fluorogenic peptide/trypsin coupled, fluorescence | inhibition, % at 8.3 µM | O15379; in the data active = inhibition above about 26%, passing the limit was not always enough; inconclusive = no clear call, values can overlap the other calls
NPR2 activator – GC-B (human) receptor activation; P20594; HEK293-GC-B cells, CNP EC30, cGMP TR-FRET; 0% at EC30 CNP, 100% saturating CNP; activation, % at 10 µM; 370,000 tested, 0.11% active;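 active = activation at 10 µM reaching about 35% in either raw or pattern-adjusted values, limit read from the data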
ALR inh – blocks human ALR sulfhydryl oxidase activity | P55789 | purified ALR, DTT oxidation, H2O2 HRP-luminol luminescence | inhibition, % (test concentration not listed) | 290,000 tested, 3.8% active;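 active = mean replicate inhibition above about 79%, with every replicate also reaching it, limit read from the data; inconclusive = only one of the two criteria met; inactive = mean below limit and not every replicate reaching it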
NPR1 activator – GC-A (human) enzyme activation; activation, % at 10 µM; AID 1671463; 370,000 tested, 0.14% active; P16066; HEK293 GC-A cells, cGMP TR-FRET, EC30 ANP; 0% at EC30 ANP, 100% saturating ANP; in the data active = activation above about 40%
Target sequence (P16066 whole entry, looked up): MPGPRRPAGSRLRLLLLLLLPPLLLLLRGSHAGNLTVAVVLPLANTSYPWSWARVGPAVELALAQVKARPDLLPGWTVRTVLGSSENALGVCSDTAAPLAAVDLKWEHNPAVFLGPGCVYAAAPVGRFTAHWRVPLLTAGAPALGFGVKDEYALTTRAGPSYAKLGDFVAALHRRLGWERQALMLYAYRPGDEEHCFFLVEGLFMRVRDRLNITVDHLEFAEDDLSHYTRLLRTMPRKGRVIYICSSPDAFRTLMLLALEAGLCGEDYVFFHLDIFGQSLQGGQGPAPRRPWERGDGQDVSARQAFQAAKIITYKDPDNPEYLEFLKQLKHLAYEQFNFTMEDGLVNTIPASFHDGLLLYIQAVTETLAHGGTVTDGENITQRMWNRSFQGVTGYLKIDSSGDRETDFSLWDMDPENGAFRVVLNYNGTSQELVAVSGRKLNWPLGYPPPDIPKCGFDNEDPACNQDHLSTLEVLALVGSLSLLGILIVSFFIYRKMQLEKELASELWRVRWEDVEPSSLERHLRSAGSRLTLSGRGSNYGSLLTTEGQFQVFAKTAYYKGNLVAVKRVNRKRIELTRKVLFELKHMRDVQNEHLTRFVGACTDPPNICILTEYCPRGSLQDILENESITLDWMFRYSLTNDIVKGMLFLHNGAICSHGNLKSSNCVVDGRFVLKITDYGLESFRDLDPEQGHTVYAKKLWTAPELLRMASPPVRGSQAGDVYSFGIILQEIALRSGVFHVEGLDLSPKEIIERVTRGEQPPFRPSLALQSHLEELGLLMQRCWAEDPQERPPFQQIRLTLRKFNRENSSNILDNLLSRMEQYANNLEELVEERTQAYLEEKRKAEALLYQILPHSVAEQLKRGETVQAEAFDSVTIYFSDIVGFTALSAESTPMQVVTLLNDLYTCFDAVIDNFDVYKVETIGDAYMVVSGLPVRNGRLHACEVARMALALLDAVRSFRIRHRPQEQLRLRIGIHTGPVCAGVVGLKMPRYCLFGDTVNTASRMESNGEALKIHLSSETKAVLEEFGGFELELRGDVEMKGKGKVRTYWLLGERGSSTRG
Each line names hits and unclear results; the compound was inactive in the other large screens.

CC1=Nc2ccccc2/C1=C/c1c(N)n2c(S(=O)(=O)C(C)C)nsc2nc1=O	ALR inh 97
COc1ccccc1-c1cc(C(F)(F)F)nc(S(=O)(=O)CCCC(=O)Nc2cccnc2Cl)n1	NPR1 activator 73 (no result: HDAC3 inhib, ALR inh)
C[C@@H]1CN([C@@H](C)CO)S(=O)(=O)c2ccc(C#CC3CCCCC3)cc2O[C@@H]1CN(C)Cc1cccnc1	none (no result: HDAC3 inhib, ALR inh)
CCN(c1cccc(C)c1)S(=O)(=O)c1cc(CN2C(=O)c3cccnc3C2=O)ccc1OC	none
CC(C)(CO)N=Cc1c(O)[nH]c2ccccc12	ALR inh 99.8 (no result: NPR2 activator, NPR1 activator)
COc1ccc(C2CC(c3cccs3)=Nc3ccccc3S2)cc1 (stereo not given)	none
O=C(CCCCCCCC(=O)c1ccccc1)c1ccccc1	none
CCN=c1scc(C)n1/N=C/c1cc(Br)c(O)c(Br)c1	none
CCOC(=O)N1CCN(C(=O)C[C@H]2C[C@@]3(C(=O)OC)C(=C[C@H](C(C)C)O[C@@H]3C3CC3)N(Cc3ccc(Cl)cc3Cl)C2=O)CC1	none (no result: HDAC3 inhib, ALR inh)
Cn1cnc([N+](=O)[O-])c1Sc1ccc(C(C)(C)C)cc1	none
COc1cc(/C=C(/C#N)c2ccc(F)cc2)ccc1Oc1ccc([N+](=O)[O-])cn1	none
COc1ccc(-c2[nH]c(-c3ccc(C)cc3)nc2SCC(=O)NCc2ccco2)cc1OC	none
Cc1cc(C)n2nc(SCC(=O)NC3(C#N)CCCCC3)nc2n1	none (no result: HDAC3 inhib, ALR inh)
Nc1cc(OC(=O)c2ccc(F)cc2)nn1S(=O)(=O)c1ccccc1	HDAC3 inhib 58.7
O=C(CC1C(=O)NCCN1Cc1ccccc1)NCCN1CCCCC1=O (stereo not given)	none (no result: HDAC3 inhib)
CCOC(=O)c1c(C)c[nH]c1C	none
Cc1ccc(C(=O)NCC(=O)OC(C)C(=O)Nc2ccc(N3CCOCC3)cc2)s1 (stereo not given)	ALR inh 93
CCOC(=O)C1=C(N)Oc2cc(O)ccc2C1c1ccc(C)cc1 (stereo not given)	NPR1 activator 48.6
Cc1c(CCC(=O)NCC(=O)NCC(=O)O)c(=O)oc2cc3oc4c(c3cc12)CCCC4	none (no result: ALR inh)
O=C(NC(=S)N1CCN(C/C=C/c2ccccc2)CC1)c1ccc(Cl)nc1	none
CC/C(=N/OC(=O)c1cccc(C)c1)C(=O)c1cccs1	ALR inh 91.4
COc1cccc(C(=O)Nc2ccc(S(=O)(=O)N3CCN(C)CC3)cc2)c1	none
CC(C)OCCCNC(=O)NC(=O)c1ccc(Cl)cc1	none
Cc1cc(-c2ccccc2)c2c(=O)n(-c3ccccc3)[nH]c2n1	ALR inh 99
Nc1nc(N2CCN(c3cccc(Cl)c3)CC2)n[nH]1	ALR inh 99.2
Cc1ccc(NC(=O)CSC2=NCCN2)cc1	none
CCOC(=O)c1cnc2ccc(OC)cc2c1Nc1ccc(N2CCN(C)CC2)cc1	ALR inh 99
N#CC(C(=O)Nc1cccc(Cl)c1)=C1Nc2ccccc2N1	none
N#Cc1c(NC(=O)CN2CCOCC2)oc(-c2ccccc2)c1-c1ccccc1	ALR inh 98.7
CCOC(=O)c1ccc(NCc2nc3ccccc3n2C)cc1	none
Cc1cc(-c2n[nH]c(=S)n2/N=C/c2cccc([N+](=O)[O-])c2)n[nH]1	ALR inh 97.1
Nc1ccc2sc(N)nc2c1	ALR inh 91.0
C[C@H](CO)N1C[C@H](C)[C@@H](CN(C)Cc2ccc(C(=O)O)cc2)OCCCC[C@H](C)Oc2ccc(NC(=O)CCC(F)(F)F)cc2C1=O	none (no result: HDAC3 inhib, ALR inh)
Cc1ccc2nc(NC(=O)CSc3nc4c(c(=O)n3C)SC(C)C4)sc2c1 (stereo not given)	ALR inh 99 (no result: NPR2 activator, NPR1 activator)
Cc1cccc(C(=O)NC(=S)NNC(=O)c2ccccc2Cl)c1	ALR inh 98.4
O=C(COC(=O)[C@@H]1CC(O)CN1S(=O)(=O)c1ccc2c(c1)OCCO2)Nc1cc(F)ccc1F (stereo not given in full)	none
Cc1cccc(NC(=O)CSc2nccn2C)c1	ALR inh 100
COc1ccc(Cl)cc1N1C(=O)/C(=C\c2sccc2C)N=C1SCC(=O)NC1CC1	ALR inh 81.0
O=C(O)c1cc(N/N=C/c2ccc(-c3ccccc3)cc2)ccc1Cl	ALR inh 99.3
COc1ccc(S[C@]2(C(=O)N(C)C)CC(=O)N(S(=O)(=O)c3ccc(F)cc3)[C@@H]2c2ccc(OC)cc2)cc1	none (no result: HDAC3 inhib, ALR inh)
O=C(NNc1nc2c(F)cc(F)cc2s1)C1COc2ccccc2O1 (stereo not given)	none (no result: ALR inh)
COC(=O)c1ccc2nc(-c3cccc(N)c3)cn2c1	ALR inh 99
CCN(CC)c1ccc(NC(=O)c2cnn(CC)c2)cc1	ALR inh 99
c1ccc(C2Oc3ccccc3C3CC(c4cccs4)=NN32)cc1 (stereo not given)	ALR inh 97.7
O=C(NCCCN1CCOCC1)c1cc2ccccc2cc1O	none (no result: ALR inh)
Cc1ccc(NC2CCCN(C(=O)c3cnc4ccccn4c3=O)C2)cc1C (stereo not given)	none (no result: ALR inh)
Cc1noc(C)c1S(=O)(=O)N(C)C[C@@H]1OCc2cnnn2CCCC(=O)N([C@@H](C)CO)C[C@@H]1C	none (no result: HDAC3 inhib, ALR inh)
CCOc1ccccc1C(=O)Nc1cc2c(cc1N1CCCC1)n(CC)c(=O)n2CC	ALR inh 99
N#C/C(=C\c1ccc(O)cc1)C(=O)N1CCCC1	ALR inh 81
Cc1ccc(C)c(OCc2nc3ccc(S(=O)(=O)Nc4c(C)n(C)n(-c5ccccc5)c4=O)cc3[nH]2)c1	none
COc1cc(/C=C2/C(=O)NN(c3cccc(Cl)c3)C2=O)cc(OC)c1O	ALR inh 91
COc1ccc(CC(=O)Nc2ccccc2N2CCCCC2)cc1OC	none
CCOc1ccc(NC(=O)Nc2ccc3c(c2)nnn3C)cc1	ALR inh 98.6
CCOC(=O)C1CCN(CC(=O)c2ccc(O)c(C)c2O)CC1	none
Cc1ccc(-c2nc3cc(N)ccc3o2)cc1Br	none
Cc1cc(=O)[nH]c(N/N=C/c2c(F)c(F)c(F)c(F)c2F)n1	ALR inh 75.9
Cc1ccc(NC(=O)CSc2nc(O)cc(=O)n2C)cc1	ALR inh 99
COc1ccc(-c2nc(CSCC(=O)N3CCN(C)CC3)c(C)o2)cc1OC	ALR inh 99.1
CCc1cc(C(=O)OC)c(NC(=O)CSc2nccn2C)s1	none
COc1ccc(CCNc2nc(-c3ccc(O)cc3)cs2)cc1OC	none
Cc1cc(Nc2ccc(Cl)cc2)n(-c2ccccc2)n1	ALR inh 98
O=[N+]([O-])c1ccc(-c2cn(-c3ccccc3F)c(=S)[nH]2)cc1	ALR inh 83.7
Cc1cccc2nc(-c3ccco3)c(Nc3ccc4c(c3)OCCO4)n12	ALR inh 95.0
Cc1ccncc1C(N)=O	none (no result: HDAC3 inhib, ALR inh)
COc1ccc(NC(=O)N[C@H]2C=C[C@@H](CC(=O)NC3CCC3)O[C@@H]2CO)cc1	none (no result: HDAC3 inhib, ALR inh)
CC(=O)N/C(=C/c1ccc([N+](=O)[O-])cc1)C(=O)O	none
O=C(N/N=C/c1c(O)n(Cc2ccccc2)c(=O)c2ccccc12)c1cccnc1	ALR inh 98
CC1(C)Cc2c(sc(NC(=S)NC(=O)c3ccccc3)c2C(=O)O)CO1	ALR inh 99
CCOc1ccc(NC(=O)CSc2nccn2Cc2ccco2)cc1	none
O=C(O)c1ccccc1C(=O)Nc1ccc(Nc2ccccc2)cc1	none (no result: HDAC3 inhib, ALR inh)
Cc1ccc(C(=O)Nc2ccc(O)cc2C(=O)O)cc1C	ALR inh 97.7
Cc1nc2c3ccccc3nc(NNC(=O)CCC(=O)NCCN3CCN(c4ccccc4)CC3)n2n1	ALR inh 98.4
